Mtb hypoxia rep: PubChem AID 1159583; M. tuberculosis hypoxia-regulated fluorescent reporter, fluorescence; fluorescence inhibition, % (test concentration not listed); actives 0.1% (n = 300,000); in the data active means fluorescence inhibition mostly above about 23%, no sharp cut-off; inactive means mostly below about 17%
Mtb betalactam: beta-lactam sensitization of Mtb H37Rv, H37Rv. M. tuberculosis H37Rv growth with meropenem, percent inhibition. inhibition, % at 25 µM. actives 0.27% (n = 330,000); call rule not given here;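 further: growth measured after seven days incubation then overnight dye step; 0% = bacteria only wells and 100% = bacteria with antibiotic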
VHR inh abs: VHR1 phosphatase inhibitors, primary screen, biochemical, absorbance, uHTS; Dual specificity protein phosphatase 3 (Homo sapiens), P51452; recombinant VHR phosphatase, pNPP absorbance; inhibition, % at 13.3 µM; actives 0.52% (n = 290,000); in the data active means inhibition above about 50%
Target sequence (P51452 whole entry, looked up): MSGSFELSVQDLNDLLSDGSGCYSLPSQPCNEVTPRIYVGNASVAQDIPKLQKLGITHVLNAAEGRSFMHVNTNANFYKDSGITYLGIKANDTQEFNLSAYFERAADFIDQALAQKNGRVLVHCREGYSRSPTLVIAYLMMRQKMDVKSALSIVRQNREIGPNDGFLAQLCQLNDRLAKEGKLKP
FBA Mtb inh: Mtb FBA enzyme inhibitors, primary screen, biochemical, fluorescence, strain H37Rv | purified M. tuberculosis FBA, fluorescence read-out | inhibition, % at 1 µM | actives 2.3% (n = 360,000);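 further: 0% = vehicle and 100% = reference inhibitor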
Target sequence (P9WQA3 whole entry, looked up): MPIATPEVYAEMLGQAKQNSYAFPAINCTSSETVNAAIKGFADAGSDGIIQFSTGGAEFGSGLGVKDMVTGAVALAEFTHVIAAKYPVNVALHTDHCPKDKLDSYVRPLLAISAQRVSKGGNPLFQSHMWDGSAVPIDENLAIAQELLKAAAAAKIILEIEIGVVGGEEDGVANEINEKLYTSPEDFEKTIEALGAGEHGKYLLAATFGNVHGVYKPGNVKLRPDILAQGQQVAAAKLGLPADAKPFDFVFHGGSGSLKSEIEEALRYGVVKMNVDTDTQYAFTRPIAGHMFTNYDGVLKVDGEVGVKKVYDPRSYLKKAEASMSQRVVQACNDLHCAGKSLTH
GDH-TPI counter-1: GDH-TPI coupling enzyme inhibitors, primary screen, artefact control for M. tuberculosis FBA inhibitor project, biochemical, absorbance, full deck; inhibition, % at 4.8 µM; actives 1.2% (n = 360,000); AID 588335, 2011; GDH-TPI coupled enzyme counterscreen, NADH absorbance; in the data active means inhibition above about 30%;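 further: 0% = DMSO wells and 100% = wells lacking the enzyme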
Mtb FBA inh conf: M. tuberculosis aldolase blockers, biochemical, fluorescence, strain H37Rv, confirmation; purified M. tuberculosis FBA, fluorescence read-out; shares compounds with FBA Mtb inh; inhibition, % at 1 µM; actives 78% (n = 5,600);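 further: 0% = vehicle wells and 100% = reference inhibitor wells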
GDH-TPI counter-2: GDH-TPI coupling enzyme inhibitors, artefact control for M. tuberculosis FBA inhibitor project, biochemical, fluorescence, high throughput; shares compounds with FBA Mtb inh; GDH-TPI coupled enzyme counterscreen; inhibition, % at 1 µM; actives 81% (n = 5,600); AID 652141, 2013; in the data active means inhibition above about 10%
Numbers without * were called inactive; x = not tested or not shown; + = active, no number. Hits are enriched below; roughly 3.6% of the tested compounds scored in any of these assays. Unless noted, no stated cut-off is given here; in the data, active means inhibition above about 27%; inactive means the rest.

SMILES | Mtb hypoxia rep | Mtb betalactam | VHR inh abs | FBA Mtb inh | GDH-TPI counter-1 | Mtb FBA inh conf | GDH-TPI counter-2
C=CC1c2c(F)cccc2N(S(=O)(=O)c2ccc(C)cc2)C(c2ccc(C(=O)OC)cc2)C1(C#N)C#N (stereo not given) | -6.1 | x | x | x | x | x | x
COc1ccc(-c2cn3cccnc3n2)cc1NC(=O)c1ccc(Br)o1 | 21.6 | x | 14.0 | 30.3* | 13.1 | 9.3 | 5.4
Cc1cc(=O)n2cccc(O)c2n1 | 11.7 | -1.9 | -2.8 | 74.8* | 5.7 | + | +
COc1ccc(OC)c(/C=C/C(=O)Nc2cccc(S(=O)(=O)N3CCCC3)c2)c1 | -4.7 | -8.3 | 36.3 | 30.0* | 8.4 | 48.7* | 43.2*
C=C(C)C(=O)Nc1cccc(C2=NOC3(C2)CC(C(N)=O)N(C(=O)C=CC)C3)c1 (stereo not given) | -1.6 | x | x | x | x | x | x
CC(C)CC(CNC(=O)OC(C)(C)C)NC(=O)c1nc[nH]c1C(=O)NC(CC(C)C)C(=O)CNCC(CC(C)C)NC(=O)c1nc[nH]c1C(=O)NC(Cc1c[nH]c2ccccc12)C(=O)OC(C)(C)C (stereo not given) | 0.6 | x | x | x | x | x | x
Cc1ccc(C=NNC(=O)c2c[nH]c3ccccc23)s1 | 14.9 | x | x | x | x | x | x
O=S(=O)(c1ccccc1)c1nc(-c2ccco2)oc1NCCCN1CCOCC1 | x | -3.0 | -28.9 | 0.8 | 3.7 | x | x
Fc1ccc(NC(=S)Nc2cccc3ccccc23)cc1F | 0.4 | 0.6 | 27.9 | 48.6* | 10.9 | 24.0 | 16.5*
Cc1ccc(S(=O)(=O)c2cc3c(=O)n4cccc(C)c4nc3n(CC3CCCO3)c2=N)cc1 (stereo not given) | x | x | 37.4 | x | x | x | x
Cc1ccc(F)cc1-c1nc(NCC2CC2)nc2ccsc12 | x | x | x | 46.4* | 9.7 | 70.5* | 56.4*
COc1ccc(NC(=O)Nc2ccc3c(c2)C(=O)N(C(C)CO)CC(C)C(CN(C)C(=O)Nc2c(C)noc2C)O3)cc1 (stereo not given) | 6.3 | x | x | x | x | x | x
Nc1ccc(-c2nc3ncccc3o2)c(Cl)c1 | -3.4 | -7.9 | 26.4 | 91.5* | 47.1* | 0.9 | 2.9
COc1cc(OC)cc(-c2c(-c3ccc(F)cc3)c3cc(-c4cccc5[nH]ccc45)ccc3n2C)c1 | 19.4 | 7.9 | x | 47.8* | 28.6 | 5.1 | -8.5
Cn1nc(C(=O)N2CCN(c3ccc(Cl)cc3)CC2)c2c1-c1ccccc1S(=O)(=O)C2 | -0.4 | 16.5 | -3.6 | -2.2 | 8.2 | x | x
Cc1noc(C)c1NC(=O)Nc1cccc2c1OC(CN(C)S(=O)(=O)c1c(C)noc1C)C(C)CN(C(C)CO)C2=O (stereo not given) | 1.0 | x | x | x | x | x | x
Cc1ccc(CN2CCN(N=Cc3sccc3C)CC2)c(C)c1 | -6.2 | x | x | x | x | x | x
N#CC12COC3(CCCCC3C1(C#N)C#N)OC2=N (stereo not given) | 19.5 | 35.6 | 25.0 | 38.6* | 9.3 | 75.3* | 61.1*
CN1CCc2c(sc3nc(NCCO)n(-c4cccc(Cl)c4)c(=O)c23)C1 | 0.8 | -6.9 | 1.9 | 70.6* | 22.8 | 108.6* | 87.6*
O=C(N/N=C/c1cccnc1)c1cc(-c2cccs2)nc2ccccc12 | x | -2.5 | -1.8 | 56.0* | 16.3 | 50.9* | 50.4*
CCN(CC)c1ccc(C=NNC(=O)c2c(Cl)c(C)nn2C)cc1 | 0.6 | x | x | x | x | x | x
Nc1c(C(=O)NCc2ccco2)c2nc3ccccc3nc2n1CCN1CCOCC1 | 6.9 | 2.0 | 20.2 | 72.4* | 13.6 | 107.5* | 88.9*
CCCCn1c(N)c(C(=O)NCc2cccs2)c2nc3ccccc3nc21 | 0.6 | 12.2 | 18.9 | 33.1* | 7.0 | 165.8* | 141.8*
CCOC(=O)N1CCN(C(=O)c2cn(CC(C)C)c(=O)c3c2c2ccccc2n3C)CC1 | 7.5 | x | 21.4 | 31.4* | 17.7 | 49.9* | 46.6*
CCCCCCSc1ccc(C2N[C@@](C)(C(=O)OC)C3C(=O)N(CC)C(=O)C23)cc1 (stereo not given in full) | 18.3 | x | x | x | x | x | x
SMILES | Mtb hypoxia rep | Mtb betalactam | VHR inh abs | FBA Mtb inh | GDH-TPI counter-1 | Mtb FBA inh conf | GDH-TPI counter-2
CCN1C(=O)C2C(c3ccc(SC4CCCCC4)c(OC)c3)N3CCCC[C@@]3(C(=O)OC)C2C1=O (stereo not given in full) | 0.9 | x | x | x | x | x | x
CCN1C(=O)C(=CN2CCN(C)CC2)SC1=S | 10.4 | x | x | x | x | x | x
COc1ccc2c(c1)C1=C(CC2)C(c2ccc(C)cc2)NC(=S)N1 (stereo not given) | 0.6 | -2.7 | 12.0 | 1.3 | 0.3 | x | x
COc1ccc(Br)cc1C=NNC(=O)c1cccc(S(=O)(=O)N2CCOCC2)c1 | -0.5 | x | x | x | x | x | x
O=C(Nc1ccccc1[N+](=O)[O-])c1cc2ccccc2nc1Cl | 2.5 | 0.5 | 18.8 | 0.2 | -5.0 | x | x
COC(=O)C1=C(c2cc3ccccc3s2)CC2CCC1N2C(=O)NCC1CC1 (stereo not given) | 8.2 | x | x | x | x | x | x
c1cncc(-c2noc(-c3cccc4ccccc34)n2)c1 | 1.9 | 50.0 | 22.8 | 28.4* | 4.0 | 22.1 | 19.5*
CN1CCSc2ccc(C(=O)NCc3cccc(Br)c3)cc21 | 7.1 | -3.1 | 25.2 | 66.4* | -2.4 | 50.5* | 34.8*
COc1ccc(-c2ccc(C3C4C=CCC[C@@]4(C)C(=O)N3Cc3ccccc3)c(F)c2)cc1OC (stereo not given in full) | -1.4 | x | x | x | x | x | x
Nc1c(C(=O)OCC2CCCO2)c2nc3ccccc3nc2n1C1CCCCC1 (stereo not given) | 1.2 | 2.1 | 25.6 | 14.1 | 7.9 | x | x
CC1(C)Cc2c(C#N)c(N3CCOCC3)nc(Cc3ccccc3)c2CO1 | x | 54.5 | 8.2 | 35.3* | 5.3 | 64.8* | 51.9*
CCn1c(SC(=O)NC2CCCCC2)nnc1-c1cccs1 | 5.3 | -4.3 | -3.7 | 45.5* | 15.9 | -2.4 | -0.4
CC(=O)N1CC2(NC(=O)c3ccccc3N2)c2ccccc21 (stereo not given) | -2.3 | 0.8 | 21.1 | 80.4* | 4.3 | + | 188.2*
Nc1c(C(=O)NCCN2CCOCC2)c2nc3ccccc3nc2n1-c1cccc(F)c1 | 14.8 | -8.3 | 15.3 | 103.8* | 22.9 | -5.3 | -6.5
O=C(Nc1cccc2ccccc12)N(CCO)C1CCS(=O)(=O)C1 (stereo not given) | -6.1 | 6.0 | 20.4 | 61.1* | 3.5 | 107.9* | 104.6*
COC(=O)C1=C(C(=O)OC)[C@]2(C3CC=CCNC(Cc4ccccc4)C(=O)N3Cc3ccccc3)C=CC1O2 (stereo not given in full) | 5.6 | x | x | x | x | x | x
CC1(C)Cc2c(C#N)c(NCCO)nc(-c3ccco3)c2CO1 | 11.4 | 2.2 | 27.2 | 59.3* | 14.1 | 31.9* | 20.0*
COC(=O)c1[nH]c2cc(OC)c(OC)cc2c1NC(=O)CN1C[C@H]2C[C@@H](C1)c1cccc(=O)n1C2 | 10.8 | -0.9 | x | 36.9* | 11.1 | 69.4* | 53.8*
O=C(Nc1ccccc1)ON=Cc1ccccc1Cl | 7.9 | x | x | x | x | x | x
N#CCSc1n[nH]c2nc3c(c(=O)n12)C1(CCCC1)Cc1ccccc1-3 | 6.3 | -11.8 | -5.4 | 65.8* | -5.8 | 114.7* | 82.7*
Cc1cccc(NC(=S)N(CCc2nc3cc(C)c(C)cc3[nH]2)Cc2cccnc2)c1 | 11.1 | 4.6 | 37.0 | 0.4 | -4.5 | x | x
Cc1cn2nc(N)c3ccccc3c2n1 | 4.5 | -7.4 | -13.4 | 41.7* | 0.8 | + | +
CCOC(=O)N1CCC(NC(=O)c2ccc3c(c2)N(Cc2ccccc2)CCS3)CC1 | x | 3.8 | -4.4 | 28.0* | 0.0 | 65.3* | 62.4*

Bioassay records: PubChem, several laboratories
